Compounds without any hit were thinned out: in the full panel of roughly 79,000, 15% have a hit. The source made the active and inactive calls. Rule as the data show it: active = growth inhibition above about 70%; inactive = the rest.

The assay in a line: NCI Yeast Anticancer Drug Screen. Data for the bub3 strain (AID 167). As to conditions: S. cerevisiae bub3 mutant strain, at 5.0 µM (retest, dose inferred, filed as 0.5), stronger effect = higher value. In short, it runs like this:
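Compounds were applied to a genetically altered yeast strain carrying a cell-cycle control defect. Growth inhibition was scored against vehicle-treated controls.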
`CS(=O)(=O)SCc1ccc([N+](=O)[O-])cc1`: the growth inhibition is 51% (inactive).

With `Cc1csc(=S)n1OC(=O)NC1CCCCC1`, the growth inhibition was 99% (active).

`CCOc1ccc(NC(=O)C2=C(C)NC(C)=C(C(=O)Nc3ccc(OCC)cc3)C2c2cccc([N+](=O)[O-])c2)cc1`: the growth inhibition is -8% (inactive).

`CC(C)(C)N=C(NO)c1ccccc1`: the growth inhibition is -11% (inactive).

With `CCCCC/C(=C(\C#N)C(=O)OCC)c1ccccc1`, the growth inhibition was 1% (inactive).

For `O=C(NCCCl)Sc1ccc(Cl)cc1`, the growth inhibition is -71% (inactive).

For `O=C1Nc2ccc(Br)cc2C1=Nc1ccc2c(c1)OCO2`, the growth inhibition is 30% (inactive).

As for `CCC(C)OC(=O)Nc1ccc(C)c(NC(=O)OC(C)CC)c1` (configuration not stated), the growth inhibition was 2% (inactive).

Turning to `O=C(O)c1cc2ccc(Cl)cc2c(O)c1C1=CCCCC1`, the growth inhibition was 26% (inactive).

For `CN(C)Cc1cc(N=Nc2ccc(Cl)cc2)ccc1OC(=O)c1ccccc1`, the growth inhibition was -15% (inactive).

Take `CN1CCN(C(=O)/C=C/C(=O)c2ccccc2)CC1`: the growth inhibition is 7% (inactive).

Regarding `CCCC/C=C/C(C)(C(=O)OCC)C(=O)OCC`, the growth inhibition was -2% (inactive).

In the case of `Cc1nc(-c2cc3cc([N+](=O)[O-])ccc3oc2=O)cs1`, the growth inhibition was -15% (inactive).

As for `Cc1nc2ccccc2nc1NNc1ccccc1`, the growth inhibition is 38% (inactive).

As to `CN(C)[C@@H]1C(=O)C(C(N)=O)=C(O)[C@@]2(O)C(=O)C3=C(O)c4c(O)cccc4C[C@H]3C[C@@H]12`, the growth inhibition was 97% (active).

As for `COc1ccc(NC(=O)CC2SC(=Nc3ccccc3C)NC2=O)c([N+](=O)[O-])c1` (configuration not stated), the growth inhibition is -8% (inactive).

As for `COc1cc(O)c2c(c1O)C(=O)c1cc(C)ncc1C2=O`, the growth inhibition was 5% (inactive).
